PubChem BioAssay AID1159580 (chemical genetic matrix, 2015)
Values joined by “and” are separate entries in the source; they are usually repeats but may differ in a detail not shown here. Identical values can stand only once. About 2,000 (36%) of roughly 5,500 compounds were called active. Inconclusive results (about 18%) are left out. Cut-off read from the data, not from the text of the source: active = normalized growth mostly below about 0.91 (no sharp cut-off); inconclusive = no clear call, values can overlap the other calls; inactive = mostly above about 0.92. The list shows a part of the results.

Assay: chemical genetic growth profiling, strain panel (AID 1159580);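 note: tested at 20 µM; growth read once vehicle control cultures reached saturation at 30 °C; 1 = growth at the plate median or of vehicle wells; lower values mean less growth of the strain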
Details: S. cerevisiae deletion strains, growth OD

Measured: normalized growth

CCN(Cc1ccncc1)C(=O)C(CO)c1ccccc1 (stereo unspecified)
inactive: locus YAL013W, strain DEP1, hits give low values 0.993 and 0.979 | locus YAL021C, strain ccr4, hits give low values 1.04 | locus YAL026C, strain drs2, hits give low values 1.03 | locus YAL030W, strain snc1, hits give low values 1.02 | locus YAL040C, strain CLN3, hits give low values 0.996 | locus YBL061C, strain skt5, hits give low values 1.02 | locus YBR009C, strain hhf1, hits give low values 1.03 | locus YBR021W, strain FUR4, hits give low values 1.01 | locus YBR023C, strain chs3, hits give low values 1.03 | locus YBR171W, strain sec66, hits give low values 1.04 | locus YBR229C, strain ROT2, hits give low values 0.996 | locus YBR231C, strain swc5, hits give low values 1.03 | locus YBR279W, strain paf1, hits give low values 1.01 | locus YCL011C, strain gbp2, hits give low values 1.02 | locus YCL016C, strain dcc1, hits give low values 1.03 | locus YCL029C, strain bik1, hits give low values 0.973 | locus YCL061C, strain MRC1 (second series), hits give low values 1.01 | locus YCL061C, strain MRC1, hits give low values 1.03 | locus YCL069W, strain vba3, hits give low values 1.03 | locus YCR088W, strain abp1, hits give low values 1.02 | locus YDL005C, strain med2, hits give low values 1.04 | locus YDL035C, strain GPR1, hits give low values 1 | locus YDL040C, strain nat1, hits give low values 1.02 | locus YDL074C, strain BRE1, hits give low values 0.989 | locus YDL101C, strain DUN1, hits give low values 0.987 | locus YDL134C, strain PPH21, hits give low values 0.999 | locus YDL185W, strain tfp1, hits give low values 0.964 | locus YDL192W, strain arf1, hits give low values 0.976 | locus YDR001C, strain nth1, hits give low values 1.02 | locus YDR069C, strain doa4, hits give low values 1.04 | locus YDR101C, strain arx1, hits give low values 0.985 | locus YDR137W, strain rgp1, hits give low values 1.07 | locus YDR150W, strain NUM1, hits give low values 0.994 | locus YDR159W, strain sac3, hits give low values 1.03 | locus YDR162C, strain NBP2, hits give low values 0.985 | locus YDR195W, strain ref2 1.02 | locus YDR297W, strain sur2, hits give low values 1.02 | locus YDR318W, strain mcm21, hits give low values 0.989 | locus YDR334W, strain swr1, hits give low values 1.03 | locus YDR335W, strain msn5, hits give low values 1.04 | locus YDR363W, strain ESC2, hits give low values 0.991 | locus YDR388W, hits give low values 0.993 | locus YDR392W, strain spt3, hits give low values 0.987 | locus YDR502C, strain sam2, hits give low values 1.01 | locus YEL003W, strain gim4, hits give low values 1.01 | locus YEL037C, strain rad23, hits give low values 1.02 | locus YEL061C, strain CIN8 (second series), hits give low values 1.03 | locus YEL061C, strain CIN8, hits give low values 0.995 | locus YER002W, strain NOP16, hits give low values 0.994 | locus YER015W, strain faa2, hits give low values 1.01 | locus YER016W, strain bim1, hits give low values 1.03 | locus YER110C, hits give low values 0.988 | locus YER111C, strain swi4, hits give low values 1.03 | locus YER155C, strain BEM2 (second series), hits give low values 1.03 | locus YER155C, strain BEM2, hits give low values 0.994 | locus YER167W, strain BCK2, hits give low values 0.989 | locus YFR010W, strain ubp6, hits give low values 1.02 | locus YGL078C, strain dbp3, hits give low values 1 | locus YGL086W, strain mad1, hits give low values 1 | locus YGL167C, strain pmr1, hits give low values 1.02 | locus YGL173C, strain kem1, hits give low values 1.04 | locus YGL227W, strain vid30, hits give low values 1.04 | locus YGL240W, strain doc1, hits give low values 1.03 | locus YGL248W, strain PDE1, hits give low values 1 | locus YGL253W, strain hxk2, hits give low values 1.02 | locus YGR078C, strain PAC10, hits give low values 0.989 | locus YGR135W, strain pre9, hits give low values 0.994 | locus YGR229C, strain SMI1, hits give low values 0.997 | locus YGR252W, strain gcn5, hits give low values 1.11 | locus YHR013C, strain ard1, hits give low values 1.05 | locus YHR027C, strain rpn1, hits give low values 1.05 | locus YHR030C, strain SLT2, hits give low values 0.981 and 1 | locus YHR079C, strain IRE1 (second series), hits give low values 0.984 | locus YHR079C, strain IRE1, hits give low values 0.989 | locus YHR094C, strain hxt1, hits give low values 0.977 | locus YHR129C, strain ARP1, hits give low values 0.993 | locus YHR142W, strain chs7, hits give low values 1.02 | locus YHR200W, strain rpn10, hits give low values 0.992 | locus YIL066C, strain RNR3, hits give low values 0.997 | locus YIL073C, strain SPO22, hits give low values 0.926 | locus YIL125W, strain kgd1, hits give low values 0.984 | locus YIR030C, strain dcg1, hits give low values 1 | locus YJL092W, strain hpr5, hits give low values 1.02 | locus YJL095W, strain BCK1 (second series), hits give low values 1.01 | locus YJL095W, strain BCK1, hits give low values 0.972 and 1.01 | locus YJL115W, strain asf1, hits give low values 1.04 | locus YJL129C, strain trk1, hits give low values 1.04 | locus YJL134W, strain LCB3, hits give low values 0.995 | locus YJL154C, strain vps35, hits give low values 1.02 | locus YJL164C, strain tpk1, hits give low values 1.02 | locus YJL166W, strain qcr8, hits give low values 1.02 | locus YJL168C, strain set2, hits give low values 0.983 | locus YJL187C, strain SWE1 (second series), hits give low values 0.979 | locus YJL187C, strain SWE1, hits give low values 1.02 | locus YJR043C, strain POL32, hits give low values 0.988 | locus YJR066W, strain TOR1, hits give low values 0.95
